Source: PubChem
Sampled rows, rich in hits. Any-hit rate of the full collection: about 1.4%.
MenB inh: M. tuberculosis MenB inhibitors, primary screen, biochemical, absorbance. 1,4-dihydroxy-2-naphthoyl-CoA synthase (Mycobacterium tuberculosis (strain ATCC 25618 / …. MenB enzyme assay, absorbance read-out. inhibition, % (no concentration beside the values). actives 0.43% (n = 100,000); in the data active means inhibition above about 21%, passing the limit was not always enough
Polio RdRp inh: poliovirus RdRp elongation inhibitors, primary screen, biochemical, fluorescence polarization, total intensity; poliovirus polymerase elongation; active compounds read low; % elongation, % (compound at 16.7 µg/mL); actives 0.66% (n = 150,000); Genome polyprotein (Poliovirus type 1 (strain Mahoney)), P03300; in the data active means % elongation below about 90%
Target sequence (P03300 1749-2209 limits assumed): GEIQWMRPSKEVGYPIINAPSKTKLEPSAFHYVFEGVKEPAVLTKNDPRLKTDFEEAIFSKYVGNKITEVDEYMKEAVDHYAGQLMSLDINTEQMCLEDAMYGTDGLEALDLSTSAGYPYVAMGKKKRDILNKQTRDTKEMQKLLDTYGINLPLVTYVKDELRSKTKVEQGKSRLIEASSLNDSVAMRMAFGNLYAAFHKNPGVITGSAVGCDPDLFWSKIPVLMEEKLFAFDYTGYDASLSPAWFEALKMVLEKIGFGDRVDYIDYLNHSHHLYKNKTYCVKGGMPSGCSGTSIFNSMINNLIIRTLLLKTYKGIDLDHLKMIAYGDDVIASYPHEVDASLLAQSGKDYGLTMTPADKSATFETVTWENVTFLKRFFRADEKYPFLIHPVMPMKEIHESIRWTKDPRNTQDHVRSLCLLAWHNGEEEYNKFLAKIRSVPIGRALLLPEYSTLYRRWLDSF
MbtI inh: MbtI salicylate synthase inhibitors, primary screen, biochemical, fluorescence intensity. inhibition, % (concentration not given with the values). AID 493033, 2011. actives 0.89% (n = 100,000). P9WFX0. purified MbtI enzyme, fluorescence intensity read-out; in the data active means inhibition mostly above about 56%, no sharp cut-off; inactive means mostly below about 77%
AID504770: growth inhibition of E. coli YBA685, primary screen, V. cholerae RctB inhibitors; E. coli YBA685 rctB-dependent plasmid, OD600 growth, 3 h; active compounds read low; z-score (no concentration beside the values); actives 0.27% (n = 130,000); AID 504770, 2011; in the data active means z-score below about -2, passing the limit was not always enough
Numbers without * were called inactive; i = inactive; . = no result shown.

SMILES | MenB inh | Polio RdRp inh | MbtI inh | AID504770
O=C(CSc1ccccc1)N1c2ccccc2Sc2ccccc21 | -14 | 83* | -5 | 0.4
NC(=O)COC(=O)c1n[nH]c2ccccc12 | -4 | 103 | 103 | -3.5*
CC(C)Cc1nnc(NS(C)(=O)=O)s1 | -31 | 102 | 95* | -0.1
O=C(Cc1ccc2c(c1)OCCO2)NCc1ccco1 | 7 | . | 28 | 1.4
C/C(=N\NC(=S)N1CCCC1)c1ccccc1 | -89 | 100 | 2 | 0.2
CCOC(=O)c1sc(C)c2c(=O)[nH]c(-c3ccc(SC)cc3)nc12 | . | . | 64* | -0.8
N=C(N)SCC(=O)Nc1ccccc1 | 23* | 100 | 4 | -0.4
CCOc1ccccc1CNS(=O)(=O)c1cnc(N)nc1 | . | 109 | . | .
COCCCNC1CCOc2ccccc21 (centres undefined) | -26 | 104 | 3 | -3.7
Cc1ccc(-n2nnnc2CNC(=O)C2CC(=O)N(c3ccccc3)C2)cc1C (centres undefined) | . | 104 | . | .
N#CC(=S)Nc1ccc(F)cc1 | -9 | 85* | 7 | -1.9
Cc1cc(C)c2c(-c3ccccc3)[nH]nc2n1 | . | . | -57 | -0.85
c1ccc(CSc2ncccn2)cc1 | 0 | 102 | 60* | 1.1
CN(C)S(=O)(=O)c1ccc2oc(=S)[nH]c2c1 | -30 | 88* | 77 | 1.3
COc1ccc(CC(=O)n2[nH]c(=O)cc(C)c2=O)cc1OC | 0 | 99 | 56* | -0.75
CC(C)Cn1cc(NC(=O)Nc2cccc(C(F)(F)F)c2)c2ccccc2c1=O | . | 70* | . | .
N#Cc1ccccc1N=C/C(Br)=C/c1ccccc1 | . | 103 | -2 | -0.35
N#Cc1c(Nc2ccccc2Cl)s[nH]c1=O | -14 | 102 | 67 | -1.6
Cc1ccc(Oc2c(C(F)(F)F)oc3c(CN4CCCCC4C)c(O)ccc3c2=O)cc1 (centres undefined) | . | 102 | . | .
O=C(CSc1nnc(Cc2ccccc2)o1)N(c1ccccc1)c1ccccc1 | 33 | 98 | 75* | 0.05
CCn1c(CCC(=O)O)nc2cc(S(N)(=O)=O)ccc21 | -65 | 64* | 92 | -2
Cn1sc(=O)c2ccc(S(=O)(=O)NCCc3ccncc3)cc21 | . | . | . | -2.5*
O=c1c[n+]([O-])c2ccccc2n1OCc1ccccn1 | -49 | 103 | -8 | 2
NC(=O)/C=C/C(=O)Nc1ccccc1Cl | -60 | 101 | 100* | 0.25
O=C1NC(=O)/C(=C\c2ccccc2)S1 | . | . | . | 0.3
SMILES | MenB inh | Polio RdRp inh | MbtI inh | AID504770
O=C(Nc1nccs1)c1ccccc1C(F)(F)F | . | 107 | -8 | 0.45
OC(COc1ccc2cc(Br)ccc2c1)Cn1cccn1 (centres undefined) | 28* | 103 | . | 0.4
Cc1ccc2nc3sc(C#N)c(N)c3cc2c1 | 10 | 98 | -4 | -1.9
O=C(N1CCC(O)(c2cccnc2)CC1)C12CC3CC(CC(C3)C1)C2 | 25* | 101 | -1 | 1.1
CC(C)S(=O)(=O)C1=NSC2=NC(=O)/C(=C\c3ccco3)C(=N)N21 | -63 | 79* | 15 | 0
O=C1Cc2ccccc2C(=O)N1c1cccc(Cl)c1 | -35 | 78* | 0 | -1.2
N#Cc1ccc(CSc2nnnn2C2CC2)cc1 | -18 | 35* | -9 | -0.3
CC1=NN(c2ccccc2)C(=O)C1(O)C1C(=O)c2ccccc2C1=O (centres undefined) | -166 | 29* | -3 | 2.4
CC(=O)Nc1sc2c(c1-c1nsc(=O)o1)CCCC2 | -30 | 82* | . | -0.8
NC(=O)c1c(NC(=O)CSc2nc3ccccc3s2)sc2c1CCC2 | -4 | 119 | -104 | 0.25
C=CCN1C(=O)/C(=C\c2ccc(O)c(Br)c2)C(=O)NC1=S | -48 | 100 | 14 | -0.25
COC(=O)c1cncc(Br)c1 | . | . | . | 0.1
CCN1CCCC1CNCc1cccc(OC)c1OC (centres undefined) | 38* | 103 | 1 | -0.25
O=C1C(Sc2ncn[nH]2)=C/C(=N/S(=O)(=O)c2cccs2)c2ccccc21 | -30 | 87* | 90 | 0.45
C=CCSc1ncc2c(=S)[nH]c(=S)[nH]c2n1 | -102 | 93 | 56* | -0.2
COC(=O)c1cc2nc(-c3ccc(F)cc3)cc(C(F)(F)F)n2n1 | -15 | 87* | . | 0.15
O=C(C(c1ccccc1)c1ccccc1)N1CCOCC1 | . | . | -5 | 0.35
CSc1cccc(NC(=O)C2CCN(S(=O)(=O)c3ccc4[nH]c(=O)oc4c3)CC2)c1 | -4 | 99 | 0 | -0.25
O=C(O)CCC(=O)Nc1cccc2ccccc12 | . | . | . | -0.95
CN(C)Cc1ccccc1CN | -17 | 107 | -3 | -3.7*
N#CSC1C=CS(=O)(=O)C1 (centres undefined) | . | . | . | -4.8*
O=c1[nH]c2cc(Br)cnc2[nH]1 | -19 | 66* | 1 | 1.1
O=C(COc1ccc(Cl)cc1)Nc1nnc(S(=O)(=O)N2CCc3ccccc32)s1 | . | 112 | . | .
CCSc1ccccc1C(=O)NCCCn1ccnc1 | 40* | 102 | 18 | 0.6
Cc1nn(CN2CCCC2c2cccs2)c(C)c1S(=O)(=O)N1CCCCC1 (centres undefined) | -45 | 108 | -10 | -2.3
SMILES | MenB inh | Polio RdRp inh | MbtI inh | AID504770
O=C1c2ccccc2C(=O)N1CCSc1ccccc1 | -4 | 100 | 6 | -0.3
COCCN(Cc1ccccc1)C(=O)c1ccc2c(c1)NC(=O)CS2 | -48 | 93 | 63* | 0.1
O=C(CCCc1c[nH]c2ccccc12)N1CCCCCC1 | -11 | 109 | . | 0.35
Cc1ccc(OCCn2cc(C(=O)c3cccs3)c3ccccc32)cc1 | . | 77* | . | .
c1cc(CNc2ccc(N3CCCC3)cc2)ccn1 | -20 | 99 | 100* | 0.5
O=C(NCCc1ccc(F)cc1)C(=O)NCC(c1cccs1)S(=O)(=O)c1cccs1 (centres undefined) | . | 105 | . | .
O=C(CSCc1nc2sc3c(c2c(=O)[nH]1)CCC3)Nc1ccc(-c2nnc3n2CCCCC3)cc1 | -44 | 133 | 2 | -0.1
CCOc1ccc(S(=O)(=O)c2cn(Cc3ccc(C)cc3)c3ccc(OC)cc3c2=O)cc1 | . | 90* | . | .
O=c1c(C2NCCC3(O)CCCCC23)coc2ccc(Cl)cc12 (centres undefined) | 3 | 101 | 1 | 0.4
CC(C)c1ccc(S(=O)(=O)/N=C2/C=C(Sc3ncn[nH]3)C(=O)c3ccccc32)cc1 | 8 | 66* | 88 | 0.4
Cc1nc2c3ccccc3nc(NNC(=O)CCC(=O)N3CCN(c4cccc(Cl)c4)CC3)n2n1 | . | 135 | . | .
Cc1cc(OC(=O)/C=C/c2ccc(F)cc2)cc(=O)o1 | -38 | 84* | 62 | -0.6
CCOc1cc(OCC)cc(C(=O)Nc2cccc(-c3nc4ccccc4[nH]3)c2)c1 | . | 104 | . | .
COc1ccc2c(c1)CCc1sc(/N=C/c3ccc(C)cc3)nc1-2 | -17 | 101 | 18 | 1.1
NNC(=O)c1csc(CS(=O)(=O)Cc2ccco2)n1 | -12 | 109 | 2 | -0.15
CC1COc2c(N3CCN(C)CC3)c(F)cc3c(=O)c(C(=O)N4CCN(c5ncccn5)CC4)cn1c23 (centres undefined) | -24 | 101 | 26 | 0
O=C(CCC(=O)c1ccc(Cl)s1)OCc1nc2ccccc2s1 | 1 | 102 | 2 | 0.45
